This experiment is described as follows: NCI Yeast Anticancer Drug Screen. Data for the rad14 strain (AID 159).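 Also: 0% = growth of vehicle-treated control cultures.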 As to conditions: S. cerevisiae rad14 strain growth inhibition, stronger effect = higher value. The procedure:
Growth inhibition of yeast strains with defined genetic alterations is measured as a screen for potential anti-cancer activity. Selected strains with alterations in DNA damage repair or cell cycle control were exposed to compounds and growth inhibition was measured relative to vehicle treated controls. The strain used in this assay is rad14

Each structure is given as a SMILES string. The panel holds about 79,000 compounds, 15% with a hit somewhere; the sample as a whole holds those more often. Unmarked numbers belong to inactive results. The source made the active and inactive calls. Rule as the data show it: active = growth inhibition above about 70%; inactive = the rest.

For `Oc1ccccc1N=Cc1ccc(Cl)cc1`, the growth inhibition (at 1.2 µM) was 5%; the growth inhibition (at 3.7 µM) is 5%; the growth inhibition (at 11.0 µM) is 11%; the growth inhibition (at 33.0 µM) was 20%; the growth inhibition (at 100.0 µM) is 34%.
`COc1cc(N(C)C)ccc1/C=C\c1ccnc2ccccc12`: the growth inhibition is -5% (at 1.2 µM); -4% (at 3.7 µM); 0% (at 11.0 µM); 6% (at 33.0 µM); 37% (at 100.0 µM).
The corresponding values for `CC(=O)[C@]1(O)Cc2c(O)c3c(c(O)c2[C@@H](OC2CC(N)C(O)C(C)O2)C1)C(=O)c1c(OCc2ccccc2)cccc1C3=O` (stereo not given in full) are 7%, 18%, 18%, 27% and 51%.
Turning to `COc1ccc(N2C(=O)CC(Cl)C2=O)cc1` (stereo not given), the growth inhibition (at 1.2 µM) is -6%; the growth inhibition (at 3.7 µM) is 1%; the growth inhibition (at 11.0 µM) was 13%; the growth inhibition (at 33.0 µM) is 98% (active); the growth inhibition (at 100.0 µM) is 100% (active).
The corresponding values for `COC(=O)/C=C1/OC(c2ccc(Br)cc2)=C(Br)C1=O` are -4%, -16%, -15%, -21% and 78% (active).
The corresponding values for `CCN(CC)CCNC(=O)c1nn(-c2ccc(Cl)cc2)c2c1CCc1cc(OC)ccc1-2` are -1%, 2%, 10%, 24% and 92% (active).
With `CCC(C)(c1ccc(O)c(C)c1)c1ccc(O)c(C)c1`, the growth inhibition by setting is: (at 1.2 µM) -38%; (at 3.7 µM) -43%; (at 11.0 µM) 15%; (at 33.0 µM) 98% (active); (at 100.0 µM) 98% (active).
For `CC(=O)OCC1OC(O[C@H]2C=C[C@@H](C(=O)OCc3ccccc3)n3c(=O)n(-c4ccccc4)c(=O)n32)C(OC(C)=O)C(OC(C)=O)C1OC(C)=O` (stereo not given in full), the growth inhibition reads like this: (at 1.2 µM) -15%; (at 3.7 µM) 8%; (at 11.0 µM) -8%; (at 33.0 µM) 8%; (at 100.0 µM) 20%.

Values taken from PubChem BioAssay (NCI).
